In PubChem BioAssay (NCI):
Compounds without any hit were thinned out: in the full panel of roughly 83,000, 20% have a hit.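 Activity criterion: percent growth below 10, measured after cells in 96-well plates were exposed to a single compound concentration for 48 hours.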 Unmarked numbers belong to inactive results. Activity calls are given as the source filed them.

tested on: HL-60(TB) leukemia; experiment: NCI-60 one-dose screen, 48 h (100 = growth as untreated, 0 = no growth, -100 = all killed); settings: 10 µM unless noted

Which growth does the source give for CCCNc1nc2ccccc2c2c(=O)c3cccc(Cl)c3sc12 here?
The growth was 108%.

For CCc1nc2cc(/C=C/C(=O)NO)ccc2c(=O)n1CCc1ccc(OC)cc1, which growth is on record?
Its growth is 0.921% (active).

For FC(F)(F)c1ccc(-c2cnc(Br)nc2NC2CCCCCC2)cc1, which growth is on record?
Its growth is 8.9% (active).

For Nc1ccc(-c2ccncc2)cc1NC(=O)N1CCCC1, which growth is on record?
The growth was 120%.

With COC(=O)c1cc(-c2ccc(S(C)(=O)=O)cc2)[nH]c1N/N=C/c1c(Cl)cccc1Cl as the molecule, how does the growth read?
Its growth is -22.3% (active).

CCOc1cccc(/C=N/NC(=O)Cc2ccc(Nc3ccnc(C(F)(F)F)c3)cc2)c1O was tested. Which growth did it give?
Its growth is 73.1%.

How did the growth turn out when Cc1cc(NC(=O)c2ccccc2)c(Cl)cc1N was run?
The growth was 54.7%.

How did the growth turn out when Cc1c(CN)cc(-c2ccc(Cl)cc2)n1-c1ccccc1 was run?
Its growth is 86.9%.

For Cn1c(=O)n(C)c2cc(CNCCNc3ccnc4cc(Cl)ccc34)ccc21, which growth is on record?
Its growth is 35.4%.

For CN(C)CC(CN(C)C)C(O)c1ccccc1 (stereo unspecified), which growth is on record?
Its growth is 99.8%.

Which growth does the source give for O=C(Cn1nc(-c2cccc3ccccc23)ccc1=O)NCc1cccc(Cl)c1 here?
The growth was 22.3% [50 µM].

How did the growth turn out when Brc1cnc2[nH]cc(-c3nnc(-c4ccccc4)o3)c2c1 was run?
Its growth is 94.5%.

CC(C)c1ccc(C(=O)Nc2sc3c(c2C(N)=O)CCC(=O)C3)cc1 was tested. Which growth did it give?
The growth was -11.5% (active).

For CCN1C(=O)N(c2ccccc2)C2NC(=S)N(/N=C/C=C/c3ccccc3OC)C21 (stereo unspecified), which growth is on record?
The growth was -44.9% (active).

For CCNC(=O)Nc1ncccc1OCc1ccc(F)cc1, which growth is on record?
Its growth is 95.5%.

Which growth does the source give for O=C(C[C@@H](C(=O)NCc1cccc(C(F)(F)F)c1)N1C(=O)[C@@H](N2C(=O)OC[C@@H]2c2ccccc2)[C@H]1/C=C/c1ccccc1)NC1CCN(Cc2ccccc2)CC1 here?
Its growth is 55.3%.
